Sampled rows, rich in hits. Any-hit rate of the full collection: about 7.4%.
Rab9 prom act: activates the Rab9 promoter; Potency, µM (highest dose often 9.22 µM), for inactives: at the top dose activation, negative = inhibition, actives largely listed as activators; AID 485297; 320,000 tested, 2.8% active; Huh7 Rab9 promoter-luciferase reporter, luminescence, 24 h; also: % of control where 0% means no effect; nearly all actives have a fitted effect of over 60% in size
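Huh7 reporter line, Rab9 promoter upstream of luciferase. Compound exposure 24 h at 37 °C in reduced-serum medium with 10% FBS. Read-out: luminescence.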
NPC1 promoter act: activators of NPC1 promoter. Huh7 NPC1 promoter luciferase reporter, 24 h. Potency, µM (highest dose often 9.22 µM), inactives show top-dose activation, most hits filed as activators. 320,000 tested, 2.4% active. AID 485313; also: % of control where 0% means no effect; nearly all actives have a fitted effect of over 60% in size
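Stably transfected Huh7 (NPC1 promoter→luciferase), 1500 cells/well in Opti-MEM + 10% FBS, 2 h settle, then compound 24 h at 37 °C. Luminescence after 10 min with Amplite reagent.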
FLuc counter: counter-screen for miR-21 project: firefly luciferase inhibitors or activators; purified FLuc, Km substrates, luminescence inhibition; Potency, µM (top dose mostly 57.5 µM), for inactives: top-dose activity change, negative = inhibition, hits mostly inhibitors; 360,000 tested, 6.9% active; AID 588342;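 also: plate controls were vehicle for no effect and reference inhibitor for full effect; nearly all actives have a fitted effect of over 55% in size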
Target sequence (P08659 whole entry, looked up): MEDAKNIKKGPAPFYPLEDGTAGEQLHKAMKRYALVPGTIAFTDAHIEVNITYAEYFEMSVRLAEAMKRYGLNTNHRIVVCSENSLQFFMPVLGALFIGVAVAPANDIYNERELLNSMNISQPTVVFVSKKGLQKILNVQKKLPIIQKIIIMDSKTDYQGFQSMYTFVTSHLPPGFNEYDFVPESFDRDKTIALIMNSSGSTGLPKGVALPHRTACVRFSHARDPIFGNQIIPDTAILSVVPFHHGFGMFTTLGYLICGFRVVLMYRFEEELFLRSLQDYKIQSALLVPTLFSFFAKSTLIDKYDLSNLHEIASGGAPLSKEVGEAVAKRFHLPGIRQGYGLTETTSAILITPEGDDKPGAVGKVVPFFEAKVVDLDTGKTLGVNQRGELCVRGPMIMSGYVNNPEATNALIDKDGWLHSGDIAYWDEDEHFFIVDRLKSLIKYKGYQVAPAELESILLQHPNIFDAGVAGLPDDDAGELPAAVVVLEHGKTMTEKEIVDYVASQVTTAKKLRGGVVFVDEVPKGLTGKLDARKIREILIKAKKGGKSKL
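Purified P. pyralis luciferase, 10 nM final, with Km-level 10 uM D-luciferin and 10 uM ATP in 50 mM Tris acetate pH 7.5, 10 mM Mg acetate, 0.01% Tween-20, 0.05% BSA; 6-point qHTS titration about 60 µM downward; luminescence read.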
SMN2 splice up: increases expression of the SMN2 splice variant | 210,000 tested, 2.8% active | Potency, µM (titrated, usually from 46.1 µM), inactives show at the top dose activity change, positive = activation, actives largely listed as activators | HEK293 SMN2-luciferase splicing reporter, luminescence, 30-36 h | AID 1458; also: % of control where 0% means no effect; nearly all actives have a fitted effect of over 55% in size
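HEK293 cells carry an SMN2 minigene-luciferase reporter in which exon 7 inclusion puts luciferase in frame. Cells were seeded at 2000 cells/well, attached for 10-12 hours, then exposed to compounds for 30-36 hours at 37C before ONE-Glo luminescence.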
ELG1 genotox: inducers of genotoxicity in HEK293T ELG1-luciferase cells. 330,000 tested, 1.3% active. Potency, µM (series often up to 46 µM), for the others: top-dose activity change, positive = activation, hits mostly activators. HEK293T ELG1-luciferase reporter, luminescence, 16 h; also: % of control where 0% means no effect; nearly all actives have a fitted effect of over 60% in size
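Cells (2,000/well) expressing the ELG1-luciferase fusion are dosed by pin tool and kept 16 hr at 37 °C, 5% CO2. Signal comes from ONE-Glo luciferase reagent after 30 min at room temperature.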
Active calls of the source: *; ? = inconclusive; nt = no result given; [ ] = another dose, or the depositor's remark. Calls follow the shape of the dose curve; as a rule, active = well fitted curve in the direction sought with a large enough effect; inconclusive = small, poorly fitted or top-dose-only effect, or another doubt; inactive = no such curve, though single readings can be large; an effect the other way counts as inactive or inconclusive. Potency is read from the fitted curve at half-maximal effect.

SMILES	Rab9 prom act	NPC1 promoter act	FLuc counter	SMN2 splice up	ELG1 genotox
COCCCn1c(=N)c(C(=O)NCc2cccnc2)cc2c(=O)n3cccc(C)c3nc21	nt	nt	-10.0%	-3.0%	nt
Cc1cccc(N(CC(=O)NCc2ccc(F)cc2)C(=O)c2csnn2)c1C	-8.3%	0.4%	-0.8%	nt	-2.4%
O=c1cc(-c2ccco2)oc2ccc(Cl)cc12	24.9%	27.1%	-5.6%	17.9%	?
Cc1c(Cl)cccc1Nc1ccccc1C(=O)O	-1.5%	-4.6%	16.9µM*	-2.4%	-2.2%
COc1cc(C(=O)Nc2cccc(S(=O)(=O)N3CCCC3)c2)cc(OC)c1C	-4.6%	-4.4%	-17.3%	nt	-8.4%
CC(=O)c1sc(NC(=O)c2ccccc2F)nc1-c1ccccc1	1.78µM*	2.24µM*	12µM*	11.2µM*	-17.1%
Cc1ccc(C(=O)c2cc3ccccc3o2)cc1C	3.55µM*	2.24µM*	4.78µM*	?	16.4µM*
CC(C)n1nnnc1SCC(=O)N1N=C(c2cccs2)CC1c1cccs1 (configuration not stated)	?	28.9%	23.9µM*	nt	15.8%
CCOc1ccc(-c2cccc(NC(=O)COc3ccccc3)c2)nn1	3.1%	-1.2%	15.1µM*	nt	-0.9%
CN(C)c1ccc(/C=C2/SC(=O)N(CCN=C3NS(=O)(=O)c4ccccc43)C2=O)cc1	?	?	-12.9%	nt	12.5%
COc1ccc(S(=O)(=O)N2CCCCCC2)cc1NC(=O)CN1C(=O)NC(C)(c2ccccc2)C1=O (configuration not stated)	-2.1%	-2.2%	3.8%	nt	-8.8%
CC(C)(C)c1ccc(NC(=O)c2ccsc2)cc1	0.398µM*	0.447µM*	1.07µM*	nt	?
COCCNc1nc(C)cc(-c2cc(-c3ccc(Cl)cc3)on2)n1	-0.1%	9.6%	15.1µM*	nt	-0.1%
COc1ccc2[nH]c(-c3ccccc3)cc2c1	0.891µM*	1.58µM*	6.01µM*	nt	?
COc1cc(CNCc2ccncc2)cc(OC)c1OC	-8.3%	-0.1%	-8.6%	nt	-0.1%
O=C(COC(=O)c1ccco1)NCc1ccc(Cl)cc1Cl	nt	nt	nt	nt	-0.4%
Cc1ccn2c(NC3CCCCC3)c(-c3cccc(-c4cccc(Cl)c4)c3)nc2c1	-5.3%	-5.5%	0.8%	nt	-6.6%
Cc1nn(C2CCS(=O)(=O)C2)c(C)c1CN(C)C(=O)c1ccccc1 (configuration not stated)	-0.4%	-1.6%	-1.2%	nt	0.4%
COc1cc(NC(=O)c2ccc(N)nc2)cc(C(=O)Nc2cccc(C(F)(F)F)c2)c1	3.0%	2.2%	7.57µM*	nt	7.1%
COc1ccccc1C(=O)N/C(=C\c1cn(S(=O)(=O)N(C)C)c2ccccc12)C(=O)NCCN1CCOCC1	1.6%	-4.6%	2.5%	nt	-4.9%[9.26 µM]
Cc1ccc(CNC(=O)c2ccc(N3CCCC3)c(NC(=O)Nc3ccc(C)cc3)c2)cc1	nt	nt	4.5%	nt	nt
Cc1cccc(N=Cc2c(O)cc(C)oc2=O)c1	1.6%	-2.4%	?	5.8%	-4.7%
Cc1noc(C)c1S(=O)(=O)N(C)C[C@H]1Oc2c(NC(=O)C3CCCCC3)cccc2C(=O)N([C@H](C)CO)C[C@@H]1C	nt	nt	nt	nt	2.5%
Cc1cc(C)c2cc(C#N)c(SCC(=O)Nc3cc(C)on3)nc2c1	-1.7%	-0.9%	-0.6%	nt	10.1%
COc1ccc(/C=N/NC(=O)c2ccccc2O)cc1Cn1cc([N+](=O)[O-])cn1	0.1%	1.1%	?	nt	-4.6%
SMILES	Rab9 prom act	NPC1 promoter act	FLuc counter	SMN2 splice up	ELG1 genotox
Cc1ccccc1/C=N/Nc1nc2ccccc2[nH]1	3.55µM*	?	10.7µM*	nt	-10.2%
COc1ccc(NC(=O)CN2CCC(C)CC2)c([N+](=O)[O-])c1	5.1%	13.0%	?	-1.0%	16.4µM*
O=C1CN(c2nc(-c3cccs3)nc3sc4c(c23)CCCC4)CCN1	-44.5%	-37.2%	6.01µM*	?	?
COC(=O)c1sccc1NC(=O)Nc1cccc(C)c1	2.5%	1.7%	4.78µM*	nt	?
CC(=O)Nc1ccc2c(c1)nc(CCN1CCC(C)CC1)n2C	10.2%	1.5%	-1.5%	3.1%	3.1%
Cc1nnc(NC(=O)c2sc3ccccc3c2Cl)s1	1µM*	1.26µM*	0.379µM*	12.6µM*	?
CN(c1cccc(NC(=O)CN2C(=O)c3ccccc3S2(=O)=O)c1)S(C)(=O)=O	-1.0%	12.8%	26.9µM*	23.1%	0.9%
Oc1ccc(N2Cc3ccccc3C2)cc1	10.4%[1.84 µM]	-0.7%	-6.3%	nt	3.4%
CCCC(=O)Nc1nnc(C2CCCO2)s1 (configuration not stated)	-1.9%	-1.5%	-3.4%	nt	-0.6%
O=C(NCCSC1CCCCC1)c1ccccc1	?	28.9%	?	?	?
COC(=O)C1=C(C(=O)OC)[C@@H]2N(Cc3ccccc3)c3ccccc3[C@@]23C[C@@H](C(=O)OC)N(S(=O)(=O)c2ccc(Br)cc2)C3=N1	nt	nt	nt	-3.2%[9.22 µM]	nt
CC(=O)Nc1ccccc1-c1nc2ccccc2n(C(C)C(=O)Nc2cccc(C)c2C)c1=O (configuration not stated)	nt	nt	-3.9%	nt	nt
COc1cccc2cc(-c3nnc(-c4ccccc4)o3)c(=O)oc12	0.501µM*	0.501µM*	0.213µM*	11.2µM*	?
O=C(CSc1ccnc(=O)[nH]1)NCc1ccc(F)cc1	nt	nt	-5.1%	nt	nt
O=C(Nc1nnc(SCC(=O)N2CCCc3ccccc32)s1)c1cccc2ccccc12	6.8%	7.8%	?	-9.4%	-5.9%
CNc1ncc(C(=O)c2ccc(Cl)c(Cl)c2)s1	?	3.55µM*	?	23.9%	?
CSc1nc2c(cc1C#N)CCC2	-1.7%	1.0%	-1.3%	nt	0.2%
CCOC(=O)c1c2ccccc2[n+]([O-])n1CCO	-30.4%	4.6%	-0.1%	nt	1.4%
COc1ccc(C(=O)OCC(=O)NC2CCCCCCC2)cc1OC	nt	nt	nt	nt	-1.5%
Nc1nc2ccc(-c3nc4ccccc4o3)cc2s1	0.631µM*	1.12µM*	1.35µM*	7.94µM*	?
COc1ccc2cc(CCOC3CCCCO3)ncc2c1 (configuration not stated)	0.501µM*	0.316µM*	2.69µM*	nt	?
CCC(=O)NCc1csc(-c2cccs2)n1	?	20.2%	-7.8%	nt	9.7%
N#Cc1ccccc1OCCN1C(=O)c2ccccc2C1=O	29.3%	25.9%	?	nt	13µM*
CC(=O)NC12CC3CC(C1)CC(C(=O)Nc1nc4ccc(F)cc4s1)(C3)C2	?	?	13.5µM*	nt	-0.8%
COc1ccc(N2C(=O)c3ccccc3NC23CCC(C)CC3)cc1 (configuration not stated)	2.24µM*	2.51µM*	?	10µM*	?
CNC(=O)Nc1ccccc1C(=O)NCc1ccccc1	-0.4%	0.5%	0.0%	-8.7%	2.0%
O=C(OCC(=O)N1CCN(C(=O)c2ccco2)CC1)c1cc(=O)c2ccccc2o1	-1.7%	-2.8%	-0.8%	-11.8%	1.3%
CC(C)(C)c1ccc(Cn2cnc(-c3ccc([N+](=O)[O-])cc3)c2)cc1	?	?	19µM*	27.2%	?
CC(=O)CSc1cc(C)nc2c(-c3ccccc3)c(C)nn12	-8.0%	-2.1%	-1.2%	nt	5.3%
Cc1cc(S(=O)(=O)Nc2cccc(-c3ccc(N4CCOCC4)nn3)c2)c(C)cc1Cl	nt	nt	12µM*	nt	nt

Source: PubChem BioAssay (National Center for Advancing Translational Sciences (NCATS))
